The values that follow come from PubChem BioAssay (NCATS).

Records with an inconclusive call do not appear. A call without a number means that no potency is given here. Active and inactive are the calls of the source. The call rests on the fitted dose curve; in most records, active means well fitted cell-killing curve with a large enough effect; inconclusive means small, poorly fitted or top-dose-only effect; inactive means flat fitted curve, though single readings scatter.

This experiment in a line: qHTS of pediatric cancer cell lines to identify multiple opportunities for drug repurposing: Primary screen for U-2 OS cells (AID 1347096). Further: nearly all actives have a fitted effect of over 50% in size. Particulars: U-2 OS viability, CellTiter-Glo luminescence, 48 h; series mostly up to 46 µM. An outline of the steps:
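Viability after 48 h compound treatment at 37C, 500-1,000 cells/well, read as ATP luminescence with CellTiter-Glo. Primary screens used 11-point (MIPE, 0.78 nM-46 µM) or 8-point (NPC, 0.59 nM-46 µM) final concentrations; follow-up screens used 11-point dilutions.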
For orientation: Quantitative high-throughput screening tests each substance at several concentrations.
On to `C[C@@]12CCC[C@H]1[C@@H]1CC[C@H]3C[C@@H](O)CC[C@]3(C)[C@H]1CC2`, for which the Potency result was “inactive”. With `CO/N=C(\C(=O)O)c1csc(NC(=O)CCl)n1` the entry was “inactive”.

In the case of `Nc1ncnc2nc[nH]c12`, the Potency entry is “inactive”. With `O=C(CCCl)NCc1ccccc1` the entry was “inactive”; with `Cc1nc(C2CCCCC2)c(-c2ccc(S(N)(=O)=O)c(F)c2)o1`, “inactive”; with `CC1(C)O[C@@H]2C[C@H]3[C@@H]4CCC5=CC(=O)C=C[C@]5(C)[C@@]4(F)[C@@H](O)C[C@]3(C)[C@]2(C(=O)CO)O1`, “inactive”.

`CC(C)(C)CC(=O)OCC(=O)[C@@]1(O)CC[C@H]2[C@@H]3CCC4=CC(=O)C=C[C@]4(C)[C@H]3[C@@H](O)C[C@@]21C`: the Potency entry was “inactive”. With `O=C1Nc2cc(Cl)ccc2Oc2ccccc21` the entry was “inactive”; with `CC(COc1ccccc1)NN` (configuration not stated), “inactive”; with `CC(C)=CCC/C(C)=C/CC/C(C)=C/C(=O)OCC(=O)[C@@]1(O)CC[C@H]2[C@@H]3CCC4=CC(=O)C=C[C@]4(C)[C@H]3[C@@H](O)C[C@@]21C`, “inactive”. Regarding `Oc1ccc(CCNCCCCCCNCCc2ccccc2)cc1O`, the Potency result was “inactive”.

For the compound `O=C(O)c1[nH]n(-c2ccc(S(=O)(=O)O)cc2)c(=O)c1N=Nc1ccc(S(=O)(=O)O)cc1`, the Potency result was “inactive”.

Take `CC(CC(C#N)(c1ccccc1)C(C)C)N(C)C` (configuration not stated): the Potency result was “inactive”.

On to `CC(=O)c1cc2ccccc2s1`, for which the Potency entry was “inactive”. With `O=c1[nH]c(=O)n([C@H]2O[C@H](CO)[C@@H](O)[C@@H]2O)cc1/C=C\Br` the entry was “inactive”; with `O=C(c1ccco1)N1CCNCC1`, “inactive”; with `CCOC(=O)NNc1ccc(N(CC)CC(C)O)nn1` (configuration not stated), “inactive”.
